# Screens: PubChem BioAssay, National Center for Advancing Translational Sciences (NCATS)
# A selection: hits, their analogues and other compounds. The true share with any hit is near 9.4%.
# HTT ATP protect: protects HTT-Q103 PC12 cells, measured by ATP; 230,000 compounds, 0.14% hits; Potency, µM (top dose mostly 56.4 µM), inactives show cytoprotection (ATP increase), actives largely listed as activators; PC12 HTT-Q103 induced, cytoprotection, ATP luminescence, 40 h; further: potency means the concentration at half of the fitted maximal effect; % of control where 0% means no effect; nearly all actives have a fitted effect of over 45% in size
#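 ATP quantification (ATPlite) reports survival of PC12 cells in which tebufenozide, 100 nM final, switches on Htt exon 1 with 103 glutamines linked to GFP; compounds are titrated.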
# IMPase inh: membrane-permeable compound that blocks inositol monophosphatase | P97697 | CHO-M1 cells, IP1 accumulation, HTRF TR-FRET ratio | inhibition (IP1 accumulation), % at 46.1 µM | 120,000 tested, under 10 active; active means well fitted curve in the direction sought with a large enough effect in the signal ratio, not every such curve was filed as active; inconclusive means small, poorly fitted or top-dose-only effect, or a change in a side signal; inactive means no such curve, though single readings can be large or run the other way; the % refers to the signal ratio;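 further: cells stimulated with carbachol in lithium chloride buffer; plate controls were DMSO basal wells for no effect and reference inhibitor wells for full effect; higher means more IMPase inhibition seen as more IP1 and lower FRET ratio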
# Target sequence (P97697 whole entry, looked up): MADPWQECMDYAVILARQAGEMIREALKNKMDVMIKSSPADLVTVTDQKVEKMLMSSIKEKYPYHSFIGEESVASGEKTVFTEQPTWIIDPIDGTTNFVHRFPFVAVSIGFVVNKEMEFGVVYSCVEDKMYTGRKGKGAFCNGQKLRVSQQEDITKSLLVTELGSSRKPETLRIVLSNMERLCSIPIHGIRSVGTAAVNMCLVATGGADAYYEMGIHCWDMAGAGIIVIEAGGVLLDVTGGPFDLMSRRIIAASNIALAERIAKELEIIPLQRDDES
#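 Elevated IP1 in lysates lowers TR-FRET signal (665/620 ratio and 620 channel reported). Cells were CHO-M1, given carbachol (50 uM as added) plus 50mM LiCl, pH 7.4, 30 min, 37C; compounds titrated up to 46 uM; AC50 by Hill equation.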
# ALDH1A1 block: ALDH1A1 (human) enzyme inhibition. Purified ALDH1A1, NADH fluorescence, propionaldehyde substrate. Potency, µM (top dose mostly 75.3 µM), inactives show at the top dose activity, negative = inhibition, actives largely listed as inhibitors. 220,000 compounds, 7.3% hits. AID 1030; active means well fitted inhibition curve with a large enough effect, not every such curve was filed as active; inconclusive means small, poorly fitted or top-dose-only effect, or another doubt; inactive means no such curve, though single readings can be large or run the other way;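 further: potency means the concentration at half of the fitted maximal effect; plate controls were no enzyme wells and a reference inhibitor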
# HPGD inh: blocks human HPGD enzyme activity; purified HPGD, NADH fluorescence kinetic, PGE2 substrate; Potency, µM, inactives show at the highest dose activity change, negative = inhibition, actives largely listed as inhibitors; 150,000 compounds, 4.3% hits; P15428; active means well fitted inhibition curve with a large enough effect, not every such curve was filed as active; inconclusive means small, poorly fitted or top-dose-only effect, or another doubt; inactive means no such curve, though single readings can be large or run the other way; further: potency means the concentration at half of the fitted maximal effect; on the % scale 0 is the no-effect control and ±100 the full control effect
# Target sequence (P15428 whole entry, looked up): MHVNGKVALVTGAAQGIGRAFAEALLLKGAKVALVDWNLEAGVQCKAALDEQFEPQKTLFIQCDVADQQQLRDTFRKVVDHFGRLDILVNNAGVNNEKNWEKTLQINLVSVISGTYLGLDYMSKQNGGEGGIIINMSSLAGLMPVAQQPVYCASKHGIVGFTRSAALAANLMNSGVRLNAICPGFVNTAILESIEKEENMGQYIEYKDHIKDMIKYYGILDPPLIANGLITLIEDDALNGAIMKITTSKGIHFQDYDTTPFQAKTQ
#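 20 nM HPGD preincubated 15 min at room temperature with compound in 50 mM Tris-HCl pH 8, 0.01% Tween 20. Started with 1 mM NAD+ and 30 uM prostaglandin E2; NADH fluorescence (360/450 nm) read 5 times over 30-s intervals, last minus first.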
# IMPase Li inh: membrane-permeable IMPase blocker, potentiated with lithium; 210,000 compounds, 0.35% hits; Potency, µM (doses to about 59.4 µM), for inactives: top-dose activity, negative = IMPase inhibition, actives largely listed as inhibitors; CHO-M1 cells, IP1 TR-FRET (IP-One), carbachol + lithium;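 further: IP1 builds up when IMPase is blocked and the TR-FRET signal falls; potency means the concentration at half of the fitted maximal effect; plate controls were basal vehicle for no effect and high inhibitor control for full effect; nearly all actives have a fitted effect of over 50% in size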
#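 Test compounds were applied to CHO-M1 cells previously cultured for 16–30 h at 2000 per well. A small lithium amount accompanied them; after 30 min at 37C, IP1 was quantified by TR-FRET.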
# HttQ103 aggreg: reduces HttQ103-GFP aggregates in PC12 cells; PC12 HttQ103-GFP aggregates, Acumen cytometry, 40 h; Potency, µM (top dose mostly 46.1 µM), inactives show top-dose activity change, negative = inhibition, usual class: inhibitors; 220,000 compounds, 1.1% hits; further: potency means the concentration at half of the fitted maximal effect; on the % scale 0 is the no-effect control and ±100 the full control effect; nearly all actives have a fitted effect of over 60% in size
#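 Multiplexed with ATP-based cell death, this channel scores GFP aggregates in PC12 cells expressing inducible HTTex1-Q103-GFP. Induction used 100 nM tebufenozide; compounds were tested in concentration series.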
# * hit, by the source's call; ? = inconclusive; · = no result shown; [ ] = dose if it differs, or a comment. Unless noted, the call rests on the fitted dose curve; in most records, active means well fitted curve in the direction sought with a large enough effect; inconclusive means small, poorly fitted or top-dose-only effect, or another doubt; inactive means no such curve, though single readings can be large; an effect the other way counts as inactive or inconclusive.
SMILES,HTT ATP protect,IMPase inh,ALDH1A1 block,HPGD inh,IMPase Li inh,HttQ103 aggreg
Cc1sc2c(c1C)C(=O)/C(=C\Nc1ccccn1)S(=O)(=O)N2C,-7.5%[10 µM],·,·,·,·,-15.4%[9.22 µM]
O=C(c1ccc2c(c1)[nH]c(=S)n1c3ccccc3nc21)N1CCN(c2ncccn2)CC1,19.9%,-18.4,-1.9%,?,7.08µM*,2.6%
C=C(C(C)=O)C(O)/C=C/c1ccco1 (configuration not stated),-41.2%,·,-14.1%,-7.1%,-10.6%,·
COc1ccc(CCNC(=O)CN(c2ccc(C)cc2)S(=O)(=O)c2ccc(OC)cc2)cc1,·,-3.5,·,·,·,·
CO[C@H]1COC(=O)C/C=C\[C@H](C)[C@H](OC)COC(=O)[C@@H](C)COC(=O)C/C=C\[C@@H]1C,?,·,4.1%[13.5 µM],·,·,·
CCOC(=O)c1cccc(NC(=O)c2cccnc2)c1,-0.9%,-2.8,-0.7%,-9.5%,3.3%[38.3 µM],-1.9%
CCOc1ccc(C(=S)N2CCOCC2)cc1,-6.7%,7.5,-2.0%,-12.5%,1.8%[38.3 µM],-8.3%
Cc1ccc(C(=O)CNc2cccc([N+](=O)[O-])c2)cc1,-26.9%,·,12.6µM*,·,-8.3%,10.6%
COc1ccc2c(c1)O[C@H](c1cccc(C(F)(F)F)c1)[C@@H](O)C2=O,-16.0%[10 µM],·,14.4%[13.5 µM],·,·,·
Cc1cc(C)c(C#N)c(OCC(=O)c2ccccc2)n1,25.3%,4.6,6.31µM*,22.4µM*,20.6%[38.3 µM],-32.7%
O=C(C1CCCCC1)N1CCC(n2nnc3ccccc32)CC1,-17.2%[10 µM],-2.6,14.1µM*,-4.4%,1.6%,-14.3%
COc1ccc(C(=O)NN2C(=O)C3C4C=CC(O4)C3C2=O)cc1 (configuration not stated),-13.0%,0.3,7.94µM*,4.3%,6.9%[38.3 µM],-6.5%
CCC(C)c1ccc(O)c(NC(=O)c2cccnc2)c1 (configuration not stated),-5.6%,0.5,11.2µM*,-9.6%,10µM*,-23.3%
CCc1ccc(OCc2nc(-c3ccccn3)no2)c(Br)c1,-10.8%[10 µM],-3.5[1.84 µM],-0.1%,28.2µM*,57.2%[38.3 µM],2.8%
Cc1ccc(NC(=O)CSCC(=O)N2c3ccccc3CCc3ccccc32)cc1,-32.9%,-0.6,3.16µM*,-11.6%,22.8%[38.3 µM],10.3%
CC(C)CCN1CCNC(=O)C1CC(=O)Nc1ccc(F)cc1 (configuration not stated),-5.3%[0.074 µM],-5.6,17.8µM*,-14.2%,10.8%[38.3 µM],17.1%
C/C=C/c1ccc(OCCCNC2CCCC2)c(OC)c1,2.0%,8.5,28.2µM*,-5.6%,35.6%[38.3 µM],7.0%
Cc1cccc(-c2nnc(SCC3CNC(=O)O3)n2-c2ccc(Cl)cc2)c1 (configuration not stated),21.9%[10 µM],·,1.41µM*,-18.4%,1.3%,4.8%
O=C(Nc1cccc(-c2cnc3ccccc3n2)c1)c1ccco1,-7.8%,0.1,25.1µM*,-23.2%,27.1%[38.3 µM],?
Cc1cc(NC(=O)CN2CCN(Cc3ccccc3)CC2)nc2c1c(=O)oc1ccccc12,4.3%,·,3.55µM*,·,14.9%,5.5%[9.22 µM]
O=c1cnc2cnc(Oc3ccccc3)nc2n1C1CC1,6.0%,·,?,·,5.5%,·
Cc1cc2nc(Sc3c([N+](=O)[O-])nc(C)n3Cc3ccccc3)[nH]c2cc1C,31.8%[10 µM],-4.0,1.12µM*,-22.2%,7.6%,0.9%
COc1ccc(-c2n[nH]c(=S)n2/N=C/c2cccn2C)cc1,14.7%[10 µM],·,·,·,·,-11.2%[9.22 µM]
CC(=O)O[C@H]1CC2(C)[C@@H](C[C@@H](O)[C@H]3[C@@]4(C)CC[C@@H](O)[C@@H](C)[C@@H]4CC[C@@]32C)C1=C(CCC=C(C)C)C(=O)O (some centres not stated),·,·,1.1%,-6.5%,11.9%,·
O=C(O)c1ccc(NC(=S)NC(=O)c2cccc(COc3ccccc3)c2)cc1,13.0%[10 µM],·,3.55µM*,·,12.3%,13.1%[9.22 µM]
SMILES,HTT ATP protect,IMPase inh,ALDH1A1 block,HPGD inh,IMPase Li inh,HttQ103 aggreg
COc1ccc(N2C(=O)/C(=C/c3cccs3)NC2=S)cc1,10.3%[10 µM],·,3.16µM*,3.55µM*,16.0%,22.8%
COc1ccc2c(c1)CN([C@H](C)[C@@H]1CC[C@@H]3[C@H]4CC[C@H]5C[C@@H](O)CC[C@@]5(C)[C@H]4CC[C@]31C)CO2,-9.3%[10 µM],·,?,-3.9%,12.9%,·
CCc1ccc(NC(=O)Cn2nc(C(F)(F)F)c3c2CCC3)cc1,9.7%,6.2,6.2%,-16.7%,0.3%[38.3 µM],-6.2%
O=C(CCc1ccccc1)NCCSCc1c(F)cccc1Cl,-8.0%[10 µM],-5.8,-5.3%,5.01µM*,-2.9%,8.3%
Cc1ccc(C)c(NNC(=O)C(=O)NNc2cc(C)ccc2C)c1,2.1%[10 µM],·,·,·,·,21.7%[9.22 µM]
NC(Cc1ccc(O)c(O)c1)C(=O)O (configuration not stated),·,·,?,?,8.9%,·
COc1ccc(/C=C/C(=O)Nc2sc3c(c2C(=O)NCc2cccnc2)CCCC3)cc1,5.2%,-0.9,3.98µM*,?,-6.3%[38.3 µM],20.3%
O=c1ccn([C@@H]2O[C@@H](COP(=O)(O)OP(=O)(O)O)[C@H](O)[C@@H]2O)c(=O)[nH]1,-6.5%[1.9 µM],3.5,·,·,·,·
COc1cc(C2Nc3ccc4ncccc4c3C3=C2C(=O)CCC3)cc(OC)c1O (configuration not stated),-42.8%,2.7,-2.9%,-8.5%,25.4%[38.3 µM],32.1%
CC(C)(C)C(=O)NC(NC(=S)Nc1sc2c(c1C#N)CCCC2)C(Cl)(Cl)Cl (configuration not stated),-48.4%,?,6.31µM*,?,10.0%[38.3 µM],?
COc1ccc(OC)c(-c2c3cc(O)c(=O)cc-3oc3cc(O)c(O)cc23)c1,·,·,?,14.1µM*,25.6%,5.01µM*
CCCOc1ccc(-c2nc3ccc(Br)cc3c(=O)o2)cc1,·,-0.8,·,·,·,·
Cc1onc(-c2c(Cl)cccc2Cl)c1C(=O)NC(=S)Nc1sc2c(c1C(N)=O)CCC(C)C2 (configuration not stated),-16.4%[10 µM],2.7,18.9µM*,-5.2%,-8.2%,1.0%
O=[N+]([O-])c1ccc(N2CCC(=NOCc3ccc(Cl)cc3)CC2)cc1,-29.4%,15.6,12.6µM*,-16.2%,7.8%[38.3 µM],-25.9%
O=C(Cc1cn2ccsc2n1)Nc1nc2c(s1)CN(Cc1ccccc1)CC2,6.0%[0.074 µM],0.1,10µM*,-9.1%,-8.9%[38.3 µM],-6.1%
CC(C)(Oc1ccc(Cl)cc1)C(=O)OCn1nnc2ccccc2c1=O,20.3%[10 µM],4.9,5.01µM*,?,65.0%[38.3 µM],-2.6%
O=C(c1cc(-c2cccs2)on1)N1CCc2ccccc2C1,25.9%[10 µM],-1.5,-4.2%,12.6µM*,32.0%,9.2%
Cc1c(C(=O)O)c2cc(O)ccc2n1-c1ccccc1,-4.6%[10 µM],3.5,3.2%,-12.6%,23.5%[38.3 µM],-11.3%
